aDG glyco up – alpha-DG glycosylation activation | actives 0.22% (n = 360,000) | activation, % at 10 µM | AID 624168 | Pro5-aDG cells, alpha-DG glycosylation AlphaScreen (IIH6); 0% Pro5, 100% B10-LARGE cell signal;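 active = activation of at least 8% versus controls, or a plate z-score of at least 8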;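 note: Pro5 are CHO cells carrying HIG-tagged alpha-DG that lacks glycosylation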
CRFBP-R2 block – blocks CRF-induced signaling of the CRF-BP/CRF-R2 complex | HEK293 CRF-R2/CRF-BP, CRF-induced calcium fluorescence | inhibition, % at 11.8 µM | actives 0.59% (n = 350,000);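 active = inhibition of the ligand-induced calcium signal above about 50% at the single tested concentration, limit read from the data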
Cardio protect – protects H9c2 cardiomyocytes from peroxide injury. H2O2 injury protection, ATPLite, 2 h. protection from H2O2 cell death, % at 20 µM. actives 0.63% (n = 360,000);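 active = compounds giving at least 50% protection of heart cells from peroxide-induced death in the single-dose screen, raw or plate-pattern-corrected value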
FAS TE block – blocks the thioesterase domain of human fatty acid synthase | P49327 | recombinant FAS-TE, OMFH fluorogenic substrate, fluorescence endpoint | inhibition, % at 15 µM | actives 0.67% (n = 360,000);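 active = compounds whose normalised, plate-corrected inhibition of enzyme fluorescence in the single-dose primary screen is 50% or more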
PfG6PD inh – PfG6PD (Plasmodium falciparum) enzyme inhibition. PfGluPho enzyme, NADPH resazurin-diaphorase fluorescence. inhibition, % at 20 µM. AID 504690. actives 0.78% (n = 350,000);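 active = inhibition reaching at least a set limit at 20 µM in the primary screen, cut at about 59% in these data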
CRFR2-BP ag – CRF-BP/CRF-R2 complex agonism | HEK293 CRF-R2/CRF-BP, calcium dye fluorescence (FLIPR); percent of saturating CRF peptide response | activation, % at 13.2 µM | actives 0.46% (n = 350,000) | AID 588473;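 active = activation of at least 50%, plus an integration ratio under a set limit after plate pattern correction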
aDG glyco conf – confirmation of alpha dystroglycan glycosylation activators; activation, % at 10 µM (by protocol); actives 17% (n = 600); Pro5-aDG cells, alpha-DG glycosylation, IIH6 AlphaLISA; scaled to LARGE-overexpressing B10 cells as 100%; AID 651671; shares compounds with aDG glyco up;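 active = activation of at least 7% in one or more replicates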;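 note: cells exposed to compound for two days before detection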
Numbers stand for hits; . = inactive; / = no result shown. Compounds with a hit are over-represented: about 3.2% of the library has one in this group of screens.

SMILES	aDG glyco up	CRFBP-R2 block	Cardio protect	FAS TE block	PfG6PD inh	CRFR2-BP ag	aDG glyco conf
c1ccc(-c2nc(N3CCOCC3)c3ccccc3n2)nc1	7.0	.	.	.	.	.	.
CC(C)NC(=O)N(C)C[C@H]1Oc2ccc(NC(=O)Cc3ccccc3)cc2C(=O)N([C@H](C)CO)C[C@@H]1C	9.5	.	.	.	.	.	.
CCOC(=O)c1cc(OC(C)=O)c2ccc(OC)c(OC)c2c1	.	.	.	.	.	.	/
Cc1ccc(NC(=S)NNc2ncc(C(F)(F)F)cc2Cl)c(C)c1	.	.	.	.	.	.	/
CN(C)c1ccc(C(=O)OCC(=O)Nc2ccc(S(N)(=O)=O)cc2)cc1	6.0	54.5	.	.	.	.	.
O=C(Nc1nnc(C2=COCCO2)o1)c1ccc([N+](=O)[O-])cc1	.	.	.	.	.	.	/
Cc1cccc(N=C2NC(=O)CS2)c1	6.4	.	.	.	.	.	.
CC(C)c1ccccc1NC(=O)C1CC(=O)N(C2CCCC2)C1 (stereo unspecified)	.	.	.	.	.	.	/
O=C(Cn1cnc2c(nnn2Cc2ccc(F)cc2)c1=O)Nc1ccc2c(c1)OCCO2	.	.	.	.	.	.	/
COc1ccc(NC(C)C(=O)N/N=C/c2ccc([N+](=O)[O-])s2)cc1 (stereo unspecified)	9.7	.	.	.	.	.	.
O=C(Nc1ccnn1C1CCN(Cc2cccc(OCCO)c2)CC1)C1CC1	6.0	.	.	.	.	.	.
O=C(NCC1CCCO1)C1CCN(C2CCN(C(=O)CC3CCCC3)CC2)CC1 (stereo unspecified)	3.7	.	.	.	.	.	.
c1ccc(Oc2nc(-c3ccccn3)nc3ccccc23)cc1	2.4	.	.	.	.	.	2.8
C[C@H](CO)N1C[C@H](C)[C@@H](CN(C)S(=O)(=O)c2ccccc2)OCCCC[C@H](C)Oc2ccc(NC(=O)CCC(F)(F)F)cc2C1=O	3.4	.	.	.	.	.	.
Cc1cc2ccccc2n1CCNC(=O)C1CC1	7.8	.	.	.	.	.	.
COC(=O)[C@]12CCCCC=C1N(Cc1cccc3ccccc13)C(=O)[C@H](CC(=O)NCCC(C)C)C2	5.6	/	/	.	/	/	.
COc1ccc(Nc2nc3ccccc3n2C)cc1	.	.	.	.	.	.	/
OCCC1CN(Cc2cccc(-n3cccn3)c2)CCN1Cc1ccccc1 (stereo unspecified)	.	.	.	.	.	.	/
CCN(CC1COc2ccccc2O1)C(=S)Nc1ccccc1 (stereo unspecified)	.	.	.	.	.	.	/
O=C(Cn1cc(C(=O)c2cccs2)c2ccccc21)NCc1ccc2c(c1)OCO2	.	.	.	.	.	.	/
CCOCCCn1c(=NC(C)=O)c(C#N)cc2c(=O)n3ccccc3nc21	.	.	.	.	.	.	/
Cc1nc(NCCc2ccc(S(N)(=O)=O)cc2)c2c(C)c(C)sc2n1	8.2	.	.	.	.	.	.
COc1ccc(/C=N/NC(=O)C2C(=O)NCC2c2ccccc2)c(OC)c1 (stereo unspecified)	.	.	.	.	.	.	/
Cc1ccc(S(=O)(=O)N(C)C)cc1NC(=O)C1CCCCN1S(=O)(=O)c1ccccc1 (stereo unspecified)	2.9	.	.	.	.	.	.
COc1ccc(N2C(=O)c3ccccc3C2O)cc1 (stereo unspecified)	.	.	.	.	.	.	/
SMILES	aDG glyco up	CRFBP-R2 block	Cardio protect	FAS TE block	PfG6PD inh	CRFR2-BP ag	aDG glyco conf
COc1ccccc1NC1=C(Cl)C(=O)OC1OC(=O)c1ccco1 (stereo unspecified)	.	.	.	.	.	.	/
COc1ccc(Cc2nc(-c3ccc(NC(=O)c4cccnc4)cc3)no2)cc1	7.5	.	.	.	.	.	6.7
CCCSc1nc(C)c2cc(C)cc(C)c2n1	.	.	.	.	.	.	/
CCN1CCN(C2=C(NS(=O)(=O)c3ccc(NC(C)=O)cc3)C(=O)c3ccccc3C2=O)CC1	6.7	.	.	.	.	.	.
O=C(CC1SC(=Nc2ccccc2)N(CCc2ccccn2)C1=O)Nc1ccc(F)cc1 (stereo unspecified)	11.0	.	.	.	.	.	.
COC(=O)c1ccc(-n2c(C)cc(-c3csc(NC(=O)c4ccc(S(=O)(=O)N(C)C)cc4)n3)c2C)cc1	11	.	.	.	.	.	.
CCCOc1ccc(C(=O)N(CC(C)C)c2c(N)n(Cc3ccccc3)c(=O)[nH]c2=O)cc1	5.7	.	.	.	.	.	.
Cc1ccc(OCCCCn2ccnc2C)c(C)c1	3.0	.	.	.	.	.	.
COc1ccccc1C(=O)Nc1ccc2c(c1)CCCN2C(=O)c1ccccc1	9.6	.	.	.	.	.	.
CCC(=O)NC(C)c1cc(Cl)c2cccnc2c1O (stereo unspecified)	.	.	.	.	.	.	/
O=C(c1cccc(C(F)(F)F)c1)C1CCCN(C(=O)CN2CCOC2=O)C1 (stereo unspecified)	.	.	.	.	.	.	/
Cc1cc(CNC(=O)COc2ccc(F)cc2F)c2ccccc2n1	.	.	.	.	.	.	/
O=C(COC(=O)C1CCC(=O)N1)Nc1cccc([N+](=O)[O-])c1 (stereo unspecified)	.	.	.	.	.	.	/
O=C1Nc2ccccc2N=C(c2ccc3c(c2)OCO3)C1N(C(=O)c1ccc2ccccc2c1)C1CC1 (stereo unspecified)	.	/	.	.	/	/	/
COC(=O)[C@]12CCCCC=C1N(Cc1cccc3ccccc13)C(=O)[C@H](CC(=O)NCc1ccccc1)C2	.	/	/	.	/	/	/
Nc1nc(-c2ccccn2)nc(N)c1Cc1c(F)cccc1Cl	8.0	.	.	.	.	.	.
O=C(CN(C(=O)Cn1nnc(-c2ccccc2F)n1)c1cnc2ccccc2c1)NCC1CCCO1 (stereo unspecified)	.	.	.	.	.	.	/
CC(C)n1cc(CN2CCCC(C(=O)Nc3cccc(-c4cc5ccccc5[nH]4)c3)C2)cn1 (stereo unspecified)	8.8	.	.	.	.	.	5.3
CCOC(=O)c1cc(C(=O)OCC)c(=O)[nH]c1N1CCCCC1	.	.	.	.	.	.	/
O=C(CCN1C(=O)/C(=C\c2ccc(F)cc2)SC1=S)Nc1ccccc1	.	.	.	.	.	.	/
O=C1c2ccccc2C(=O)N1CCSc1nc2ccccc2c(=O)n1CCCN1CCOCC1	.	.	.	.	.	.	/
NS(=O)(=O)c1ccc(CCNCc2cc(Br)ccc2OCc2ccccc2F)cc1	7.6	.	.	.	.	.	.

Screens (PubChem)
